According to PubChem BioAssay AID485350 (ICCB-Longwood Screening Facility, Harvard Medical School, 2010):
Screen size: about 84,000 compounds; about 95 (0.1%) were called active. Cut-off read from the data, not from the text of the source: active = inhibition above about 25% (passing the limit was not always enough); inactive = the rest. The list comes from a sample in which actives are over-represented; it also holds similar structures and randomly drawn compounds.

What follows are compounds tested on BasE (2,3-dihydroxybenzoate-AMP ligase), Acinetobacter baumannii ATCC 17978 (assay: BasE siderophore enzyme inhibitors, primary screen, biochemical, Acinetobacter baumannii ATCC 17978, fluorescence polarization (AID 485350;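 note: 0% = negative plate control signal and 100% = positive plate control signal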)). Details: purified BasE, fluorescence polarization binding displacement; active compounds read high; concentration not given here.

inhibition, inactive:
Cc1ccc(CN2CCC(CNC(=O)Cn3c(=O)oc4ccccc43)CC2)cc1 3.44%
CC(Oc1coc(CN2CCN(Cc3ccccc3)CC2)cc1=O)c1ccccc1 (configuration not stated) -0.18%
O=C1CN(C(=O)CSC2=Nc3ccccc3CS2)c2ccccc2N1 -1.75%
O=C(O)Cc1cc(=O)n(C2CCS(=O)(=O)C2)[nH]1 (configuration not stated) -0.2%
O=C1CSC(=Nc2ccccc2)N1S(=O)(=O)c1ccccc1 0.27%
CCOC(=O)c1nn(-c2ccccc2)c(=O)cc1OCC 0.32%
O=C(c1ccc2c(c1)C(=O)N(Cc1ccncc1)C2=O)N1CCN(S(=O)(=O)c2ccc(OC(F)(F)F)cc2)CC1 0.9%
CC1(C)CC(=O)C=C(N2CCN(c3ccccc3F)CC2)C1 0.11%
O=C(Oc1ccc2c3c(c(=O)oc2c1)CCC3)C1CCCCC1 2.18%
COCCc1cc(C(F)(F)F)c2c(=O)n(C)c(=O)n(C)c2n1 -0.29%
CCOC(=O)/C=C1\SCC(=O)N1Cc1cc(Cl)cc2c1OCOC2 -0.76%
C=CCC(CC=C)(C(N)=O)c1ccccc1 2.87%
Cn1c(N)c(C(=O)NCc2ccccc2)c2nc3ccccc3nc21 -1.54%
COc1cc(OC)c(C2Nc3c(C)cc(C)cc3-c3cc(C)nn32)cc1OC (configuration not stated) 0.21%
CC(c1ccccc1)N(C)CN1C(=O)c2ccccc2C1=O (configuration not stated) -0.8%
CCOC(=O)c1cc(-c2ccc(S(=O)(=O)N(C)Cc3cnn(-c4ccccc4)c3)s2)on1 -0.03%
CCCCn1c(SCc2nnc(-c3cccs3)o2)nc2cc(S(N)(=O)=O)ccc21 -3.81%
O=C1N(CNc2ccccc2)CCN1CNc1ccccc1 1.83%
Cc1[nH]c2ccccc2c1C1=CCN(S(=O)(=O)c2cccc3nsnc23)CC1 -2.27%
COc1ccc(Cl)cc1NC(=O)CN1C(=O)CSC(C)C1=O (configuration not stated) 0.33%
CS(=O)c1nc(-c2cccs2)cc(-c2ccccc2)c1C#N (configuration not stated) -2.06%
Oc1ccc(N=Cc2cn(-c3ccccc3)nc2-c2ccco2)cc1 -0.83%
c1snnc1C12CC3CC(CC(C3)C1)C2 -2.21%
CCN(CC(=O)NCc1cccs1)C(=O)c1ccc2c(c1)SC1=NS(=O)(=O)CCN12 0.92%
N#Cc1ccc(Cn2cc(Br)ccc2=O)cc1 0.99%
COc1ccc(O)c(C(=O)c2cnn(C(=O)c3ccc4c(=O)n5c(nc4c3)CCC5)c2)c1 -0.87%
CO/N=C(/C(=O)N[C@@H]1C(=O)N2C(C(=O)[O-])=C(C[N+]3(C)CCCC3)CS[C@H]12)c1csc(N)n1 -0.27%
CC(=O)Nc1cccc(C(=O)OCC(=O)N2CCN(c3ccccc3)CC2)c1 0.21%
O=C(CC1SC(=Nc2ccccc2)NC1=O)NC1CC1 (configuration not stated) 0.62%
N#CSc1ccc(N2CCCCC2)cc1 1.12%
CCOC(=O)c1c(C)[nH]c(C(=O)CN2C(=O)NC(CC)(c3ccc(F)cc3)C2=O)c1C (configuration not stated) -1.75%
COc1ccc(CNC(=O)c2cc3c(C)nccc3[nH]c2=O)cc1 0.94%
CN(C)S(=O)(=O)c1ccc(C(=O)Nc2ccccc2C(=O)NCc2ccc3c(c2)OCO3)cc1 -2.15%
O=C(O)Cc1ccc(C(F)(F)F)cc1 -1.44%
CCOc1ccnc2sc(C(=O)c3cccnc3)c(N)c12 1.88%
O=C(C1=Cc2sc3c(c2CS1)CCCC3)N1CCCC1 0.06%
N#Cc1cccc(OC(=O)c2ccccc2)c1 1.16%
CCn1c(N2CCN(S(C)(=O)=O)CC2)nc2ccccc21 -0.64%
Cc1cccc(C(CC(=O)NCc2cccs2)n2cccc2)c1 (configuration not stated) 1.33%
COc1cc2c(cc1OC)C(C)N(Cc1sc3ccccc3c1C)CC2 (configuration not stated) -2.07%
CC(C)C(NC(=O)C1CCCCC1)C(=O)O (configuration not stated) 3.11%
CCc1ccc(CCC(=O)O)cc1 1.07%
CCn1c2ccccc2c2nnc(SCC(=O)NCCc3ccc(OC)c(OC)c3)nc21 -1.45%
C=CCn1cc(/C=C(\C#N)C(=O)NC2CCCCC2)c2ccccc21 2.71%
C/C(N)=C(/C#N)C(=O)CSc1n[nH]c(C(C)C)n1 1.38%
O=C(c1cc(-c2cccs2)on1)N1CCCC1 -0.81%
O=C(c1ccc(S(=O)(=O)N2CCOCC2)cc1)N1CCn2c1nc1ccccc12 -1.29%
Cc1cc(C)n2nc(SCc3nc4ccc(Cl)cc4n3CCO)nc2n1 -0.85%
O=S(=O)(NCCC1=CCCCC1)c1ccc(Cl)cc1 -0.06%
Cc1ccc(C2=NN(C(=O)CSc3nc(N)cc(N)n3)C(c3ccco3)C2)cc1 (configuration not stated) 2.13%
O=C(NCc1ccc(-c2nc3ccccc3o2)cc1)c1ccccc1Br -0.19%
COC(=O)c1cccc(NS(=O)(=O)c2cccs2)c1 0.35%
O=C(NCC(c1ccco1)N1CCCCC1)c1ccc(S(=O)(=O)N2CCCC2)cc1 (configuration not stated) 1.67%
Clc1ccc(/C=N/NCc2cn3ccsc3n2)cc1 0.12%
Cc1cc(C(=O)N/N=C/c2ccc(O)cc2)c2ccccc2n1 -0.11%
CCOC(=O)CC1=CSC(NC)N1c1c(C)cc(C)cc1C (configuration not stated) 0.61%
O=C(CSc1nnc(Cc2csc(Nc3cccc(Cl)c3)n2)o1)c1ccc2c(c1)OCCO2 -0.63%
Cc1ccc(Cl)cc1NC(=O)CSc1nc2c(oc3ccccc32)c(=O)n1C1CCCC1 0.55%
O=C(OCC(=O)N1CCCc2ccccc21)c1cc2ccccc2oc1=O -0.7%
Cc1cc(Oc2ccc3c(c2)OCO3)nc2ccccc12 6.24%
NC(=O)C[n+]1cccc(C(N)=O)c1 -2.44%
O=C(Cn1c(=O)oc2ccccc21)NCc1ccccc1 -2.65%
NC(=O)CSc1nnc(SCCOc2ccccc2)s1 0.35%
CCOC(=O)Cn1c(=O)c(=O)n(C)c2c1c(C)nn2-c1ccccc1 -0.65%
Cc1cc(C)n(C(=O)N2c3ccccc3Sc3ccccc32)n1 2.13%
CCN(CC)CC(O)Cn1c(=O)n(CC(O)CN(CC)CC)c(=O)n(CC(O)CN(CC)CC)c1=O (configuration not stated) -0.02%
CC(=O)NCCC(=O)Nc1nccs1 -1.55%
Cc1oc(-c2cccc(Cl)c2)nc1CN1CCCC(C(=O)N2CCN(c3cccc(Cl)c3)CC2)C1 (configuration not stated) -0.15%
COC(=O)c1cc(S(=O)(=O)N(CCCN2CCOCC2)C2CCN(C)CC2)cn1C -0.33%
CCc1c(C)nc2n(c1=O)C(CS(=O)(=O)c1ccc3ccccc3c1)CS2 (configuration not stated) 2.08%
N#CCSc1[nH]c(=O)c(-c2nc(-c3ccccc3)cs2)cc1C#N 1.84%
Cc1c(CCC(C)C)c(NCCN2CCOCC2)n2c(nc3ccccc32)c1C#N 2.4%
COc1ccc(C)cc1NC(=O)C(OC(=O)c1ccc(Br)o1)c1ccccc1 (configuration not stated) -0.6%
Cc1nn(CCC#N)c2nc(-c3ccc(F)cc3)cc(C(=O)O)c12 0.45%
Cc1ccc(Nc2nc(N)nc(CSc3nc4c(n3-c3ccccc3)CCCC4)n2)cc1 -1.36%
CCCc1nnc(SCC(=O)N2CCCc3ccccc32)n1CC -5.47%
Nn1c(SCC2CCCCO2)nnc1-c1ccncc1 (configuration not stated) 1.26%
C/C(=N\NC(=O)NC1CCCCC1)c1ccc(OC(F)F)cc1OC(F)F 1.32%
C(=C\c1ccccc1)/CNCCCN1CCOCC1 0.89%
O=C(OCC(=O)N1CCOCC1)c1ccc(Cl)cc1 0.53%
C=CCN1C(=O)S/C(=C\c2ccc(OCC(=O)OC)cc2)C1=O 0.73%
CCN(C(=O)COc1ccc(Cl)cc1C)c1ccccc1 0.83%
COC(=O)c1ccc(/C=N/O)cc1 1.3%
CCC(CC)=NNC(=O)c1cc(-c2ccccc2)n[nH]1 0.72%
CCN1C(=O)/C(=C/N(C(C)=O)c2ccccc2)OC1=S 1.08%
C=CCn1c(COc2ccccc2F)nnc1SC(C)C(=O)NC(N)=O (configuration not stated) 0.29%
O=C(N/N=C/c1cccnc1)c1ccc(CN2CCOCC2)cc1 1.66%
CC12CCC(=O)N1C(C(=O)OCc1cc(=O)n3cc(Br)ccc3n1)CS2 (configuration not stated) 3.92%
Cc1cc(C)n(-c2ccc(Cl)c(C(=O)OCC(=O)NCc3ccco3)n2)n1 1.59%
Cc1cc(C(=O)OCc2cc(=O)oc3cc4c(cc23)CCC4)c(C)o1 -0.6%
COCCn1c(C)cc(C(=O)CSc2nc(C)c(C)n2C2CCCCC2)c1C -0.27%
CC(Sc1nnc(N)s1)C(=O)NCCC1=CCCCC1 (configuration not stated) 2.13%
CCOC(=O)c1c(-c2ccco2)csc1NC(=O)COC(=O)Cn1[nH]c(=O)c2ccccc2c1=O 3.28%
Cc1occc1C(=O)Nc1cccc(-c2nn[nH]n2)c1 1.61%
c1ccc(-n2nnnc2Sc2nnc3n2CCCCC3)cc1 -0.02%
COc1ccc(-n2c(-c3ccc(Cl)cc3)cnc2SCc2nccn2C)cc1 -1.16%
Cc1cc(-c2nn(C)c(=O)c3ccccc23)cc(C)c1OC(=O)Nc1ccc(Cl)cc1 1.43%
